Among the data in PMC11006913 are binding signal values, retold here.

Holding throughout (test): PBM; 200 nM protein, PBS
Details in all cases: dsDNA, one strand shown

Assay [1] has as its target VAX1 (Homo sapiens, UniProt Q5SQQ9 86-172).
For assay [2], the target named is VAX1 (Homo sapiens, UniProt Q5SQQ9 86-172, T142I).
The target of assay [3] is VAX1 (Homo sapiens, UniProt Q5SQQ9 86-172, K157R).
Chain of VAX1 (Homo sapiens, UniProt Q5SQQ9 86-172, K157R) (Q5SQQ9 86-172 K157R): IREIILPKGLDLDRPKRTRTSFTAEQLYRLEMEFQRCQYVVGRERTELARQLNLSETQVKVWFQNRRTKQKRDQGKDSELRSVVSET

Chain of VAX1 (Homo sapiens, UniProt Q5SQQ9 86-172) (Q5SQQ9 86-172): as the sequence (Q5SQQ9 86-172 K157R) above, with R72K counted along it
Chain of VAX1 (Homo sapiens, UniProt Q5SQQ9 86-172, T142I) (Q5SQQ9 86-172 T142I): as the sequence (Q5SQQ9 86-172 K157R) above, with T57I, R72K counted along it

Turning to AATTGACG, the binding signal in assay [1] is 10.6 upbm affinity estimate (log intensity, higher = more binding, comparable within an allelic series); in assay [2], 10.1 upbm affinity estimate (log intensity, higher = more binding, comparable within an allelic series); in assay [3], 10.2 upbm affinity estimate (log intensity, higher = more binding, comparable within an allelic series).
For ATTATTCC, the binding signal was 10.3 upbm affinity estimate (log intensity, higher = more binding, comparable within an allelic series) in assay [1]; 10.1 upbm affinity estimate (log intensity, higher = more binding, comparable within an allelic series) in assay [2]; 10.1 upbm affinity estimate (log intensity, higher = more binding, comparable within an allelic series) in assay [3].
Regarding CCGTGAAG, the binding signal was 7.1 upbm affinity estimate (log intensity, higher = more binding, comparable within an allelic series) in assay [1]; 7.21 upbm affinity estimate (log intensity, higher = more binding, comparable within an allelic series) in assay [2]; 7.02 upbm affinity estimate (log intensity, higher = more binding, comparable within an allelic series) in assay [3].
As for GAGAATCC, the binding signal in assay [1] was 6.95 upbm affinity estimate (log intensity, higher = more binding, comparable within an allelic series); in assay [2] it was 7.22 upbm affinity estimate (log intensity, higher = more binding, comparable within an allelic series); in assay [3], 7.13 upbm affinity estimate (log intensity, higher = more binding, comparable within an allelic series).
As to TAATACCA, the binding signal is 10.2 upbm affinity estimate (log intensity, higher = more binding, comparable within an allelic series) in assay [1]; 9.86 upbm affinity estimate (log intensity, higher = more binding, comparable within an allelic series) in assay [2]; 9.87 upbm affinity estimate (log intensity, higher = more binding, comparable within an allelic series) in assay [3].
Take GGTATACC: the binding signal in assay [1] is 7.63 upbm affinity estimate (log intensity, higher = more binding, comparable within an allelic series); in assay [2] it was 7.37 upbm affinity estimate (log intensity, higher = more binding, comparable within an allelic series); in assay [3] it was 7.24 upbm affinity estimate (log intensity, higher = more binding, comparable within an allelic series).
With AAGTAAAT, the binding signal was 10.5 upbm affinity estimate (log intensity, higher = more binding, comparable within an allelic series) in assay [1]; 10.2 upbm affinity estimate (log intensity, higher = more binding, comparable within an allelic series) in assay [2]; 10.2 upbm affinity estimate (log intensity, higher = more binding, comparable within an allelic series) in assay [3].
In the case of AGCCGGTG, the binding signal in assay [1] is 7.24 upbm affinity estimate (log intensity, higher = more binding, comparable within an allelic series); in assay [2], 7.45 upbm affinity estimate (log intensity, higher = more binding, comparable within an allelic series); in assay [3], 7.26 upbm affinity estimate (log intensity, higher = more binding, comparable within an allelic series).
As for GCCAAGGC, the binding signal is 7.09 upbm affinity estimate (log intensity, higher = more binding, comparable within an allelic series) in assay [1]; 7.33 upbm affinity estimate (log intensity, higher = more binding, comparable within an allelic series) in assay [2]; 6.97 upbm affinity estimate (log intensity, higher = more binding, comparable within an allelic series) in assay [3].
As for CGGGGGAC, the binding signal is 7.24 upbm affinity estimate (log intensity, higher = more binding, comparable within an allelic series) in assay [1]; 7.14 upbm affinity estimate (log intensity, higher = more binding, comparable within an allelic series) in assay [2]; 6.94 upbm affinity estimate (log intensity, higher = more binding, comparable within an allelic series) in assay [3].
Turning to CGACCCAG, the binding signal in assay [1] is 7.38 upbm affinity estimate (log intensity, higher = more binding, comparable within an allelic series); in assay [2] it was 7.45 upbm affinity estimate (log intensity, higher = more binding, comparable within an allelic series); in assay [3], 7.3 upbm affinity estimate (log intensity, higher = more binding, comparable within an allelic series).
With ATCGTTCA, the binding signal in assay [1] is 9.46 upbm affinity estimate (log intensity, higher = more binding, comparable within an allelic series); in assay [2], 9.08 upbm affinity estimate (log intensity, higher = more binding, comparable within an allelic series); in assay [3] it was 9.31 upbm affinity estimate (log intensity, higher = more binding, comparable within an allelic series).
Turning to GGCTAAAC, the binding signal is 9.05 upbm affinity estimate (log intensity, higher = more binding, comparable within an allelic series) in assay [1] and 8.95 upbm affinity estimate (log intensity, higher = more binding, comparable within an allelic series) in assay [3].
CATTTAAG: the binding signal in assay [1] was 10.9 upbm affinity estimate (log intensity, higher = more binding, comparable within an allelic series); in assay [2], 10.6 upbm affinity estimate (log intensity, higher = more binding, comparable within an allelic series); in assay [3], 10.6 upbm affinity estimate (log intensity, higher = more binding, comparable within an allelic series).
Turning to GCGCCGGA, the binding signal was 7.27 upbm affinity estimate (log intensity, higher = more binding, comparable within an allelic series) in assay [1]; 7.29 upbm affinity estimate (log intensity, higher = more binding, comparable within an allelic series) in assay [2]; 7.2 upbm affinity estimate (log intensity, higher = more binding, comparable within an allelic series) in assay [3].
Turning to ATATGTCC, the binding signal is 9.38 upbm affinity estimate (log intensity, higher = more binding, comparable within an allelic series) in assay [1]; 8.89 upbm affinity estimate (log intensity, higher = more binding, comparable within an allelic series) in assay [2]; 9.07 upbm affinity estimate (log intensity, higher = more binding, comparable within an allelic series) in assay [3].
Take TATAAAGA: the binding signal was 9.93 upbm affinity estimate (log intensity, higher = more binding, comparable within an allelic series) in assay [1]; 9.32 upbm affinity estimate (log intensity, higher = more binding, comparable within an allelic series) in assay [2]; 9.28 upbm affinity estimate (log intensity, higher = more binding, comparable within an allelic series) in assay [3].
Turning to CCGGTGCC, the binding signal in assay [1] was 7.09 upbm affinity estimate (log intensity, higher = more binding, comparable within an allelic series); in assay [2] it was 7.25 upbm affinity estimate (log intensity, higher = more binding, comparable within an allelic series); in assay [3], 7.13 upbm affinity estimate (log intensity, higher = more binding, comparable within an allelic series).
As for ACTAACGA, the binding signal in assay [1] is 9.28 upbm affinity estimate (log intensity, higher = more binding, comparable within an allelic series); in assay [2], 8.88 upbm affinity estimate (log intensity, higher = more binding, comparable within an allelic series); in assay [3], 9.23 upbm affinity estimate (log intensity, higher = more binding, comparable within an allelic series).
On to CGCGCTAG, for which the binding signal in assay [1] was 7.18 upbm affinity estimate (log intensity, higher = more binding, comparable within an allelic series); in assay [2] it was 7.3 upbm affinity estimate (log intensity, higher = more binding, comparable within an allelic series); in assay [3], 7.16 upbm affinity estimate (log intensity, higher = more binding, comparable within an allelic series).
On to ACTAAAGA, for which the binding signal in assay [1] is 9.49 upbm affinity estimate (log intensity, higher = more binding, comparable within an allelic series); in assay [2], 9.21 upbm affinity estimate (log intensity, higher = more binding, comparable within an allelic series); in assay [3] it was 9.23 upbm affinity estimate (log intensity, higher = more binding, comparable within an allelic series).
With AATATGCT, the binding signal in assay [1] was 9.71 upbm affinity estimate (log intensity, higher = more binding, comparable within an allelic series); in assay [2] it was 9.56 upbm affinity estimate (log intensity, higher = more binding, comparable within an allelic series); in assay [3] it was 9.53 upbm affinity estimate (log intensity, higher = more binding, comparable within an allelic series).
Turning to CGCTAGCG, the binding signal was 7.32 upbm affinity estimate (log intensity, higher = more binding, comparable within an allelic series) in assay [1]; 7.37 upbm affinity estimate (log intensity, higher = more binding, comparable within an allelic series) in assay [2]; 7.28 upbm affinity estimate (log intensity, higher = more binding, comparable within an allelic series) in assay [3].
On to CCTGCAGA, for which the binding signal in assay [1] was 7.26 upbm affinity estimate (log intensity, higher = more binding, comparable within an allelic series); in assay [2], 7.33 upbm affinity estimate (log intensity, higher = more binding, comparable within an allelic series); in assay [3], 7.23 upbm affinity estimate (log intensity, higher = more binding, comparable within an allelic series).
For the sequence ATATGGAC, the binding signal in assay [1] was 9.25 upbm affinity estimate (log intensity, higher = more binding, comparable within an allelic series); in assay [2] it was 8.78 upbm affinity estimate (log intensity, higher = more binding, comparable within an allelic series); in assay [3] it was 8.81 upbm affinity estimate (log intensity, higher = more binding, comparable within an allelic series).
For CGCGGCAC, the binding signal is 6.77 upbm affinity estimate (log intensity, higher = more binding, comparable within an allelic series) in assay [1]; 7.02 upbm affinity estimate (log intensity, higher = more binding, comparable within an allelic series) in assay [2]; 7.21 upbm affinity estimate (log intensity, higher = more binding, comparable within an allelic series) in assay [3].
Turning to CGGAGACC, the binding signal in assay [1] is 6.9 upbm affinity estimate (log intensity, higher = more binding, comparable within an allelic series); in assay [2], 7.22 upbm affinity estimate (log intensity, higher = more binding, comparable within an allelic series); in assay [3], 7.28 upbm affinity estimate (log intensity, higher = more binding, comparable within an allelic series).
